From PubChem BioAssay AID1259418 (Broad Institute, 2018)
In all, about 3,400 compounds went through this assay and about 840 (25%) were called active. About 11% were inconclusive and are not listed. Only a sample is shown. Results with a measured potency or affinity are listed apart. Values without a mark were called inactive.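 The calls were made as follows: active = fitted half-maximal concentration of signal decrease at or below twice the sample's top tested concentration; inconclusive = flat curve between -70 and -30 percent, or poor fit; inactive = flat within 30 percent, signal rise, or potency above limit.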

Assay: inhibitors of Toxoplasma growth in IFN-γ-primed HeLa – cell-based, ME49Luc, luciferase, 72 h, dose response (AID 1259418)
Conditions: T. gondii ME49Luc in IFN-y HeLa, stronger effect = lower value, -100% = high-dose IFN-γ control wells; at 19.5 µM unless noted
For COc1ccc(-c2noc(C3CCCN3C(=O)c3sc(C)nc3C)n2)cc1 (configuration not stated), the max activity was 11.1% [at 0.35 µM].
In the case of COc1ccc(CNC(=O)CCC2N=C3c4ccccc4N=C(SCc4cc(=O)n5ccccc5n4)N3C2=O)cc1 (configuration not stated), the max activity was 14.6% [at 1.35 µM].
Cc1csc(-c2csc(S(=O)(=O)N3CCC(Cc4ccccc4)CC3)c2)n1 showed a max activity of -14% [at 0.35 µM].
Work on O=C(CCC1Nc2c3ccccc3nc(=S)n2C1=O)NCc1ccc(F)cc1 (configuration not stated) yielded a max activity of 21.3%.
Cc1cccc(-c2nc(CSc3nc4c(c(=O)[nH]3)CN(Cc3ccc(F)cc3)CC4)c(C)o2)c1 showed a max activity of 16.6% [at 0.16 µM].
In the case of CSc1ccc(-c2noc(-c3nnn(Cc4nc(-c5ccccc5)oc4C)c3C)n2)cc1, the max activity was 13.9%.
COc1ccc(S(=O)(=O)Nc2ccc(-c3nc(-c4ccc(C)c(C)c4)co3)cc2)cc1 showed a max activity of 54.5% [at 10 µM].
With CCn1nnc2c(NCCn3ccc4ccccc43)ncnc21 the max activity was -27.3%.
Cc1nc(-c2cc(S(=O)(=O)NCCN3CCC(C)CC3)c(C)s2)sc1C gave a max activity of 16.1% [at 0.35 µM].
Cc1nc(-c2cc(S(=O)(=O)N3CCC(C)CC3)c(C)s2)sc1C showed a max activity of -8.09% [at 0.68 µM].
Work on COc1ccc(NC(=O)Nc2ccc(-c3nc(-c4ccc(C)cc4)co3)cc2)cc1OC yielded a max activity of -10.2% [at 1.35 µM].
Work on COc1ccc(CC(=O)N2CCC3(CC2)Nc2cc(F)ccc2-n2cccc23)cc1 yielded a max activity of 9.99% [at 0.16 µM].
For Cc1ccc(-c2coc(-c3ccc(NS(=O)(=O)c4ccc(Br)cc4)cc3)n2)cc1C, the max activity was 22% [at 0.68 µM].
In the case of CN1C(=O)c2cc(NC(=O)Cc3cccs3)ccc2OC[C@@H]2O[C@H](CC(=O)N[C@@H]3CCN(Cc4ccccc4)C3)CC[C@@H]21, the max activity was 12.6% [at 0.6 µM].
Work on CN1C(=O)c2cc(NC(=O)Cc3cccs3)ccc2OC[C@@H]2O[C@H](CC(=O)N[C@H]3CCN(Cc4ccccc4)C3)CC[C@@H]21 yielded a max activity of 21.7%.
Cc1ccc(-c2coc(-c3ccc(NC(=O)Nc4ccccc4)cc3)n2)c(C)c1 gave a max activity of 15.7% [at 0.16 µM].
In the case of Cc1ccc(N2CCN(C(=O)c3ccc(-c4csc(C5CC5)n4)cc3)CC2)c(C)c1, the max activity was 4.42%.
With COc1cc(NC(=O)Nc2ccc(-c3nc(-c4ccccc4)co3)cc2)cc(OC)c1 the max activity was 11.5% [at 0.16 µM].
In the case of COc1ccc(-c2nc3c(s2)CN(C(=O)Nc2cc(C)cc(C)c2)CC3)cc1, the max activity was 17.7%.
Cc1ccc(-c2nc3c(s2)CN(C(=O)Nc2ccccc2C)CC3)cc1 gave a max activity of 18.7%.
For COc1cccc(-c2nc3c(s2)CN(C(=O)Nc2ccc(OC)c(OC)c2)CC3)c1, the max activity was 7.26%.
For Cc1ccc(-c2nc3c(s2)CN(C(=O)Nc2cccc(C)c2)CC3)cc1, the max activity was 26.8% [at 10 µM].
Work on COc1cccc(-c2nc3c(s2)CN(C(=O)Nc2ccc(C)c(C)c2)CC3)c1 yielded a max activity of 12.6% [at 2.6 µM].
Work on COc1ccc(-c2nc3c(s2)CN(C(=O)Nc2ccc(C)cc2C)CC3)cc1 yielded a max activity of 24.8%.
In the case of Cc1nc(CCNC(=O)C2CCN(S(=O)(=O)c3ccc(F)c(F)c3)CC2)cs1, the max activity was 10.4% [at 5 µM].
With Cc1ccc2c(c1C)-n1cccc1C1(CCN(C(=O)c3cccc(F)c3)CC1)N2 the max activity was -11.1% [at 0.35 µM].
O=C(NCc1cccnc1)C1CCN(Cc2cc3ccccc3n2Cc2ccccc2Cl)CC1 showed a max activity of -4.69% [at 1.35 µM].
In the case of Cc1ccccc1Cn1c(CN2CCC(C(=O)NCCC(C)N3CCCC3)CC2)cc2ccccc21 (configuration not stated), the max activity was 15.2% [at 0.16 µM].
O=C(NCCN1CCCC1)C1CCN(Cc2cc3ccccc3n2Cc2ccccc2Cl)CC1 showed a max activity of 6.81%.
O=C(Nc1ccc(-c2nc(-c3ccccc3)co2)cc1)Nc1ccccc1F gave a max activity of 103%.
COc1ccc(Cl)cc1NC(=O)N1CCc2nc(-c3ccccc3)sc2C1 gave a max activity of -14.8% [at 0.35 µM].
Work on CN(Cc1ccccn1)C(=O)C1=NOC2(CCN(S(=O)(=O)c3cccc(F)c3)C2)C1 (configuration not stated) yielded a max activity of 23.5% [at 10 µM].
Cc1ccc(-c2coc(-c3ccc(NC(=O)Nc4ccc(F)c(Cl)c4)cc3)n2)cc1 gave a max activity of 49.3%.
With CCc1c(C)sc2c1CCN(Cc1nc(-c3ccc(C(C)C)cc3)oc1C)C2c1ccccc1 (configuration not stated) the max activity was 9.71%.
For Cc1ccccc1C(=O)Nc1cnc(N2CCC(C(N)=O)(N3CCCCC3)CC2)c(C(=O)O)c1, the max activity was -6.96% [at 1.35 µM].
CCc1ccc(S(=O)(=O)N2CCC3(CC2)NCCN=C3NCc2cc(F)cc(F)c2)cc1 showed a max activity of 16.8%.
For CCc1ccc(S(=O)(=O)N2CCC3(CC2)NCCN=C3NCc2ccc(Cl)cc2)cc1, the max activity was 17.4% [at 10 µM].
For CC(C)Cc1ccc(S(=O)(=O)N2CCC3(CC2)NCCN=C3NCc2cccc(F)c2)cc1, the max activity was 16.8% [at 10 µM].
In the case of Cc1cnn(C(C)C(=O)N2CCc3[nH]nc(-c4ccc(F)c(F)c4)c3C2)c1 (configuration not stated), the max activity was 11.2%.
Cc1ccc(-c2coc(-c3ccc(NC(=O)Nc4ccccc4Cl)cc3)n2)cc1 gave a max activity of 13.9% [at 0.16 µM].
In the case of COC(=O)C1CCN(S(=O)(=O)c2cc3c4c(c2)CCC(=O)N4CCC3)CC1, the max activity was 9.1% [at 1.35 µM].
Molecule CCOc1ccc(-c2nc3c(s2)CN(S(=O)(=O)c2cc(C)cc(C)c2)CC3)cc1 has a max activity of -12.1% [at 2.6 µM].
Work on COc1ccc(-c2nc(NCc3cccc(Cl)c3)c3ccccc3n2)cc1 yielded a max activity of -12% [at 0.35 µM].
With CCc1c(C)sc2c1CCN(Cc1nc(-c3ccc(Cl)cc3)oc1C)C2c1ccccc1 (configuration not stated) the max activity was 38.9% [at 10 µM].
Work on CCc1ccccc1NC(=O)N1CCc2nc(-c3ccc(C)cc3)sc2C1 yielded a max activity of -16.8%.
Clc1ccc(-c2nc(N3CCN(Cc4ccc5c(c4)OCO5)CC3)c3ccccc3n2)cc1 gave a max activity of 21.6% [at 2.6 µM].
With O=C(Nc1ccc(Cl)cc1)Nc1ccc(-c2nc(-c3ccccc3)co2)cc1 the max activity was -18.8% [at 2.6 µM].
With COc1ccc(-c2nc(CN(c3ccc(OC)cc3)S(=O)(=O)c3ccc(C)cc3)c(C)o2)cc1 the max activity was -10.7% [at 0.16 µM].
Molecule COc1ccc(-c2nc(CN(c3ccc(OC)cc3)S(=O)(=O)c3ccc(OC)cc3)c(C)o2)cc1 has a max activity of 16.7% [at 5 µM].
In the case of COc1ccc(N(Cc2nc(-c3ccc(C)cc3)oc2C)S(=O)(=O)c2ccc(OC)cc2)cc1, the max activity was 6.72% [at 1.35 µM].
For Cc1oc(-c2ccc(OC(C)C)cc2)nc1CN(c1ccccc1)S(=O)(=O)c1ccccc1, the max activity was 5.29%.
Work on COc1ccc(-c2nc(CN(c3ccc(OC)cc3)S(=O)(=O)c3ccccc3)c(C)o2)cc1 yielded a max activity of 21.2% [at 5 µM].
With Cc1oc(-c2ccccc2)nc1CN(c1ccccc1)S(=O)(=O)c1ccccc1 the max activity was 6.75% [at 2.6 µM].
For COc1ccc(S(=O)(=O)N2CCC[C@@H]2C(=O)NCCc2csc(C)n2)cc1, the max activity was -6.98% [at 5 µM].
With CCc1ccccc1NC(=O)COc1nc(C)nc2ccccc12 the max activity was -12.9% [at 2.6 µM].
For COCCNC(=O)C1(C)CCC(=O)N1CCc1c[nH]c2ccccc12 (configuration not stated), the max activity was 3.62%.
O=C(CC1N=C2c3ccccc3N=C(SCc3cccc(F)c3)N2C1=O)NCc1ccc2c(c1)OCO2 (configuration not stated) showed a max activity of 67.4%.
Cc1cccc(CN2CCC3(CC2)N=C(c2cccc(F)c2)C(=O)N3)c1 showed a max activity of -7.22%.
In the case of Cc1cccc(-c2noc(-c3nnn(Cc4nc(-c5cccc(Cl)c5)oc4C)c3C)n2)c1, the max activity was 60.4%.
Work on CCN1CC(C(=O)O)CN2CCN(C(=O)c3ccncc3F)CC2C1 (configuration not stated) yielded a max activity of 5.55%.
Work on COc1ccc(-c2nc(Nc3ccc(C(C)C)cc3)c3ccccc3n2)cc1 yielded a max activity of 12% [at 5 µM].
With O=C(NCCc1csc(-c2ccccc2)n1)[C@H]1CSCN1C(=O)c1cccc(F)c1 the max activity was -24.5%.
With O=C(NCCc1csc(-c2ccccc2)n1)[C@H]1CCCN1C(=O)c1ccco1 the max activity was -10.6% [at 0.16 µM].
Work on CN(C)C(=O)c1cccc(-c2ccc3c(c2)[C@H]2[C@H](CCN2C(=O)Cc2ccccc2)[C@@H](CO)N3)c1 yielded a max activity of 24.7% [at 5 µM].
Cc1ccc(S(=O)(=O)N2CC[C@@H]3[C@H]2c2cc(-c4cccc(C(=O)N(C)C)c4)ccc2N[C@@H]3CO)cc1 gave a max activity of 21.6% [at 10 µM].
Work on COc1ccccc1-c1ccc2c(c1)[C@H]1[C@H](CCN1Cc1ccccc1F)[C@@H](CO)N2 yielded a max activity of 11.2% [at 1.2 µM].
With O=C(Cc1ccccc1)N1CC[C@H]2[C@H](CO)Nc3ccc(C4=CCCCC4)cc3[C@H]21 the max activity was 30.4% [at 10 µM].
Work on CCOc1ccc(C(=O)N2CCC3(CC2)Nc2cc(F)ccc2-n2cccc23)cc1 yielded a max activity of -6.53% [at 5 µM].
With O=C(COc1ccccc1)N1CCC2(CC1)Nc1ccc(Cl)cc1-n1cccc12 the max activity was 8.01% [at 0.35 µM].
For O=C(COc1ccc(Cl)cc1)N1CCC2(CC1)Nc1ccc(Cl)cc1-n1cccc12, the max activity was 3.74% [at 0.68 µM].
For Cc1cccc(OCC(=O)N2CCC3(CC2)Nc2ccc(C)c(C)c2-n2cccc23)c1, the max activity was 8.26% [at 0.16 µM].
O=C(COc1ccc(Cl)cc1)N1CCC2(CC1)Nc1cc(F)ccc1-n1cccc12 gave a max activity of 9.43% [at 0.16 µM].
